For test [1], the target named is Progesterone receptor (Homo sapiens) (UniProt P06401). The test can be described thus: qHTS assay to identify small molecule agonists of the progesterone receptor (PR) signaling pathway (AID 1346784; calls by dose curve; also: nearly all actives have a fitted effect of over 30% in size). An outline of the steps:
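PR-UAS-bla HEK 293T cells (beta-lactamase reporter under UAS) in 2% charcoal-stripped FBS, dosed with 23 nL compound after 6 hr, incubated 16hr at 37C. LiveBLAzer B/G FRET substrate added, fluorescence read after 2 hours.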
On the technique in general: Quantitative high-throughput screening tests each substance at several concentrations.

Test [2] is described as follows: qHTS assay to identify small molecule antagonists of the progesterone receptor (PR) signaling pathway - cell viability counter screen (AID 1346798). Also: series mostly up to about 92 µM; nearly all actives have a fitted effect of over 50% in size. Summed up:
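PR-UAS-bla HEK293T cells, 3,000/well in 2% charcoal-stripped FBS medium, dosed with compounds plus R5020 agonist and incubated 16 h at 37C. Viability then measured in the same wells by CellTiter-Glo luminescence after 30 min at RT.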

A short description of test [3]: qHTS assay to identify small molecule antagonists of the TGF-beta/Smad signaling pathway - cell viability counter screen (AID 1346824). Also: nearly all actives have a fitted effect of over 50% in size. An outline of the steps: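 SBE-bla HEK 293T cells, incubated overnight, then compound plus 0.25 ng/mL TGF-beta1 (stock added) for 5 hr at 37 C. Viability was read in the same wells by CellTiter-Glo luminescence after 30 min at room temperature.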

Test [4] can be described thus: qHTS assay to identify small molecule agonists of the TGF-beta/Smad signaling pathway - cell viability counter screen (AID 1346829). Also: top concentration of the series differs between compounds; nearly all actives have a fitted effect of over 45% in size. Summed up: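 HEK 293T SBE-bla line, 5 hr compound exposure at 37 C, multiplexed CellTiter-Glo viability read by luminescence.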
The nature of test [5]: qHTS assay to identify small molecule agonists of the TGF-beta/Smad signaling pathway (AID 1346859; active = well fitted activation curve with a large enough effect in the signal ratio in the repeat runs, not every such curve was filed as active; the % refers to the signal ratio; also: series mostly up to about 77 µM). Summed up: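 SBE-bla HEK293T cells plated overnight, then compound exposure for 5 h at 37 C. Beta-lactamase reporter read with LiveBLAzer B/G FRET substrate after 2 h at room temperature, fluorescence at 405 nm excitation, 460/530 nm emission.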
Test [6] concerns the target Thyrotropin-releasing hormone receptor (Homo sapiens) (UniProt P34981). Description: qHTS assay to identify small molecule antagonists of the thyrotropin-releasing hormone receptor (TRHR) signaling pathway (AID 1346877; active = well fitted inhibition curve with a large enough effect in the repeat runs, not every such curve was filed as active; also: series mostly up to about 51 µM). Summed up:
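Overnight-plated (18 h, 37 °C) HEK293 cells expressing TRHR were dye-loaded 2 h, treated with compound, then stimulated with TRH at 1 nM final. Fluorescence intensity was captured every second for 3 min.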

The target is the same in test [7]. The test can be described thus: qHTS assay to identify small molecule agonists of the thyrotropin-releasing hormone receptor (TRHR) signaling pathway (AID 1346891; calls by dose curve; also: series mostly up to about 58 µM). Summed up: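 HEK293 cells expressing TRHR plated 18 h at 37 C/5% CO2, calcium dye-loaded 2 h at 37 C, then compound added (agonist mode); kinetic calcium fluorescence read 3 min at 1 s intervals; 15 concentrations in triplicate.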

A short description of test [8]: Human pregnane X receptor (PXR) small molecule agonists, qHTS cell viability counter screen (AID 1346977). Also: nearly all actives have a fitted effect of over 50% in size. Also: potency is read from the fitted curve at half-maximal effect. An outline of the steps:
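PXR-Luc HepG2 cells (2,000/well, 5% charcoal-stripped FBS) preincubated 5 hr, then exposed to compounds 24 hr at 37 C. Viability read in the same wells by CellTiter-Fluor fluorescence, reagent added at 23 hr, 1 hr incubation.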

Test [9] is described as follows: Caspase-3/7 induction in HepG2 cells by small molecules, qHTS assay (AID 1346978). Also: nearly all actives have a fitted effect of over 15% in size. Summed up: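 Wild-type HepG2 cells, 2,000/well, settled 5 hr at 37 C and 5% CO2, then compound-treated for 17 hr; caspase-3/7 activity read by luminescent Caspase-Glo 3/7 after 30 min at room temperature.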
Test [10] is described as follows: Caspase-3/7 induction in CHO-K1 cells by small molecules, qHTS assay (AID 1346980). Also: nearly all actives have a fitted effect of over 15% in size. Summed up: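 Wild-type CHO-K1 cells exposed to compounds for 17hr at 37 C, 5% CO2. Caspase-3/7 activity then measured by Caspase-Glo 3/7 luminescence after 30min at room temperature.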
Test [11] concerns the target Acetylcholinesterase (Homo sapiens) (UniProt P22303). The test can be described thus: Acetylcholinesterase (AChE) small molecule antagonists: colormetric cell-based qHTS assay (AID 1347395; calls by dose curve; also: nearly all actives have a fitted effect of over 30% in size). Summed up: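 SH-SY5Y cells attached overnight, exposed to compound 30 min at 37 C, then given DTNB/acetylthiocholine; after 90 min at 37 C, colorimetric thiocholine read gives cellular AChE activity.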

For test [12], the target named is Progesterone receptor (Homo sapiens) (UniProt P06401). Description: qHTS assay to identify small molecule antagonists of the progesterone receptor (PR) signaling pathway (AID 1346795; active = well fitted inhibition curve with a large enough effect in the signal ratio in the repeat runs, not every such curve was filed as active; the % refers to the signal ratio; also: potency is read from the fitted curve at half-maximal effect). An outline of the steps: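 PR-UAS-bla HEK293T cells with beta-lactamase reporter under UAS control, in 2% charcoal-stripped FBS, treated with compounds plus 1 nM promegestone (R5020, final) for 16 hr at 37C. Read-out: FRET beta-lactamase substrate fluorescence after 2 hr at room temperature.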

Test [13] can be described thus: Caspase-3/7 induction in CHO-K1 cells by small molecules, qHTS cell viability counter screen (AID 1346979). Also: nearly all actives have a fitted effect of over 35% in size. Also: potency is read from the fitted curve at half-maximal effect. Summed up: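 Wild-type CHO-K1 cells (1,500/well) treated with compound after 5 h plating; after 16 h at 37C, viability read as CellTiter-Fluor fluorescence following 1 h reagent incubation, in the same wells as the caspase read.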
Test [14] can be described thus: qHTS assay to identify small molecule agonists of the progesterone receptor (PR) signaling pathway - cell viability counter screen (AID 1346799; calls by dose curve; also: nearly all actives have a fitted effect of over 45% in size). An outline of the steps:
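Counter screen in the PR-UAS-bla HEK293T wells (2% charcoal-stripped FBS, 16 h compound exposure at 37 C) after the bla read. CellTiter-Glo added, 30 min at room temperature, luminescence read as cell viability.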

In test [15] the target is Nuclear receptor subfamily 1 group I member 2 (Homo sapiens) (UniProt O75469). Description: Human pregnane X receptor (PXR) small molecule agonists, qHTS assay (AID 1346982). Also: nearly all actives have a fitted effect of over 35% in size. Also: potency is read from the fitted curve at half-maximal effect. Summed up:
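Stable HepG2 line reporting PXR-mediated CYP3A4 expression via luciferase. Treatment: 24 hr with compounds in DMSO at 37 C. Detection: ONE-Glo luminescence.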

Test [16] in a line: Caspase-3/7 induction in HepG2 cells by small molecules, qHTS cell viability counter screen (AID 1346981). Also: series mostly up to about 92 µM; nearly all actives have a fitted effect of over 30% in size. An outline of the steps: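 Treatment of HepG2 cells with DMSO-delivered compounds ran 16 hr at 37 C following a 5-hr pre-incubation of 2,000 cells/well. CellTiter-Fluor fluorescence, read after 1 hr, served as the viability measure in a qHTS format.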
The target of test [17] is Nuclear receptor subfamily 1 group I member 2 (Rattus norvegicus) (UniProt Q9R1A7). Description: Rat pregnane X receptor (rPXR) activation by small molecules, qHTS assay (AID 1346983). Also: nearly all actives have a fitted effect of over 20% in size. To be noted: rPXR luciferase reporter cells, One-Glo luminescence, 24 h; max activation: active compounds read high. Summed up: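 Cell-based rPXR activation assay: rPXR cells, 2,000 per well, rested 5hr at 37 C, then exposed to compounds in DMSO for 24 hr at 37 C. Luciferase activity read by One-Glo luminescence after 30 min at room temperature.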

Test [18] has as its target Nuclear receptor subfamily 1 group I member 2 (Homo sapiens) (UniProt O75469). Description: CYP3A4 induction through human pregnane X receptor (PXR) by small molecules, qHTS assay (AID 1346984). Also: nearly all actives have a fitted effect of over 40% in size. An outline of the steps:
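After 24 h at 37C with compound, DPX-2 cells (HepG2, co-transfected PXR response element and CYP3A4 promoter-luciferase) got 3uM final P450-Glo Luciferin-IPA for 3 h; One-Glo luminescence followed.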

For test [19] the target is unchanged. The test can be described thus: Human pregnane X receptor (PXR) activation by small molecules, qHTS assay (AID 1346985). Also: nearly all actives have a fitted effect of over 40% in size. Summed up: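 DPX-2 cells (HepG2 co-transfected with a PXR response element and a CYP3A4-promoter luciferase construct) were seeded at 2,000 per well, rested 5 hr at 37C, then exposed to DMSO-dissolved compounds for 24 hr. Activation was read as luciferase luminescence.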

The source of these data is PubChem BioAssay (Tox21).

Values without a mark were called inactive. Results filed as inconclusive are left out. Calls of active or inactive are those of the source. Unless noted, calls follow the shape of the dose curve; as a rule, active = well fitted curve in the direction sought with a large enough effect in the repeat runs; inconclusive = weak or mixed curves; inactive = no such curve, though single readings can be large; an effect the other way counts as inactive or inconclusive.
% is scaled to controls: 0 for no effect and ±100 for the full control effect.

Chain of Thyrotropin-releasing hormone receptor (Homo sapiens) (P34981 whole entry, looked up): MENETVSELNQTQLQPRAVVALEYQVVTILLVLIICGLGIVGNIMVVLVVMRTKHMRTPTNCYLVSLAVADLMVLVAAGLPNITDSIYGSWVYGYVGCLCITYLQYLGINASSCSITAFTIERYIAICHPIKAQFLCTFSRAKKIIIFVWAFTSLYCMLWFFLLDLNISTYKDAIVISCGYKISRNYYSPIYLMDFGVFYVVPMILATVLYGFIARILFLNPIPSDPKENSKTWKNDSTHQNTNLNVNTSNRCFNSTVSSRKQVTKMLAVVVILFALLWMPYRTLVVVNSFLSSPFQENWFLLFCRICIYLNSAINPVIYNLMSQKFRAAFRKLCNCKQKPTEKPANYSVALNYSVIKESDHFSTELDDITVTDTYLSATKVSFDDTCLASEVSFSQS
Chain of Nuclear receptor subfamily 1 group I member 2 (Homo sapiens) (O75469 whole entry, looked up): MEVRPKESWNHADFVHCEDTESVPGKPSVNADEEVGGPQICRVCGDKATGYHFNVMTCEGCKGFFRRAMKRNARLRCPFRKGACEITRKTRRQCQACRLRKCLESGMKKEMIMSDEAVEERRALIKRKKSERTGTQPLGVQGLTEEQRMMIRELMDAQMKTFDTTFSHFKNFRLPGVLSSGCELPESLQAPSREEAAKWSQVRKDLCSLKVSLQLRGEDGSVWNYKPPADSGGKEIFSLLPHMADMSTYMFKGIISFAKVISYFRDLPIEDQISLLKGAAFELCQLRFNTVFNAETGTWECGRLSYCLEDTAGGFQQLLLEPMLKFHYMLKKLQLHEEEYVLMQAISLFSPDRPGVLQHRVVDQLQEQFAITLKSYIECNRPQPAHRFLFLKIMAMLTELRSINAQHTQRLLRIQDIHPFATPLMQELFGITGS
Chain of Progesterone receptor (Homo sapiens) (P06401 whole entry, looked up): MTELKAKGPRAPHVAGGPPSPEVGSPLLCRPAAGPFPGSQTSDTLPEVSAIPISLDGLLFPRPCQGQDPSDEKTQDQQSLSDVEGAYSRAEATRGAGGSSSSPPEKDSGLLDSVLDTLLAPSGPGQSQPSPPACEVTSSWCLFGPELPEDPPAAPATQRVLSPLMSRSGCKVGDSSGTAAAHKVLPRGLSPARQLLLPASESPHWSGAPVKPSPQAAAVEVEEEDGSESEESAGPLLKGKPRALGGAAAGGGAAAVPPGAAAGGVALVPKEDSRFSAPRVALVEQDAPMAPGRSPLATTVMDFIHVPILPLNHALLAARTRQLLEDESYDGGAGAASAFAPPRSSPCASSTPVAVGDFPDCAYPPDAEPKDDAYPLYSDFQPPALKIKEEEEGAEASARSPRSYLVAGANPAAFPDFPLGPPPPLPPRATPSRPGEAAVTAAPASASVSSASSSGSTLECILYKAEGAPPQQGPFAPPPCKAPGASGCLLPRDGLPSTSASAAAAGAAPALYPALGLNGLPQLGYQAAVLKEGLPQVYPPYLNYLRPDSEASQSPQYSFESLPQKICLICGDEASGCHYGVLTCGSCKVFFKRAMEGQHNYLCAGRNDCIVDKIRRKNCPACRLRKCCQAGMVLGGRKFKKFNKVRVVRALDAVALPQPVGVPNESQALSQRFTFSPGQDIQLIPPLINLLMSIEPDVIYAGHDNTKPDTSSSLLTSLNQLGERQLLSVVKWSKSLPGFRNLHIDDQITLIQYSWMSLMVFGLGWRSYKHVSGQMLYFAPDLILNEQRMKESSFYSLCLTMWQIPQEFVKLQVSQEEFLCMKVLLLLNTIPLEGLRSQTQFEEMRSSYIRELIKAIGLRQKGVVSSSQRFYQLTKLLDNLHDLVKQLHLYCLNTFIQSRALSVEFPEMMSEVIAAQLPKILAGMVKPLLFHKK
Chain of Acetylcholinesterase (Homo sapiens) (P22303 whole entry, looked up): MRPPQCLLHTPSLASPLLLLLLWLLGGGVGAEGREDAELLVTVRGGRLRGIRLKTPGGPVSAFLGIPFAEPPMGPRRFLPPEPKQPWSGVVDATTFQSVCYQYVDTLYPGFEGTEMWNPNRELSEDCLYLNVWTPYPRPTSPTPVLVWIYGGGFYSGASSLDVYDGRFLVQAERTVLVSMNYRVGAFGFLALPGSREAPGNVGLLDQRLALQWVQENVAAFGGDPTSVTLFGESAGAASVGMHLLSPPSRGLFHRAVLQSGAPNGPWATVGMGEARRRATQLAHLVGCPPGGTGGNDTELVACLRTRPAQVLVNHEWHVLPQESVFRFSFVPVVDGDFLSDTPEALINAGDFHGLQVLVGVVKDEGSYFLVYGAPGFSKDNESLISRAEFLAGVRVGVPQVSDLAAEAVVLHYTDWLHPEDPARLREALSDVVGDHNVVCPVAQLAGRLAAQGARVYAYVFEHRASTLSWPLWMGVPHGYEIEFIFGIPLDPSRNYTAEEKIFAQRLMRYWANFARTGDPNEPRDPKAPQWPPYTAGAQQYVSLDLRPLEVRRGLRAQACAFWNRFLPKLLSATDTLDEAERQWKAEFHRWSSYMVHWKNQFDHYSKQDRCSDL
Chain of Nuclear receptor subfamily 1 group I member 2 (Rattus norvegicus) (Q9R1A7 whole entry, looked up): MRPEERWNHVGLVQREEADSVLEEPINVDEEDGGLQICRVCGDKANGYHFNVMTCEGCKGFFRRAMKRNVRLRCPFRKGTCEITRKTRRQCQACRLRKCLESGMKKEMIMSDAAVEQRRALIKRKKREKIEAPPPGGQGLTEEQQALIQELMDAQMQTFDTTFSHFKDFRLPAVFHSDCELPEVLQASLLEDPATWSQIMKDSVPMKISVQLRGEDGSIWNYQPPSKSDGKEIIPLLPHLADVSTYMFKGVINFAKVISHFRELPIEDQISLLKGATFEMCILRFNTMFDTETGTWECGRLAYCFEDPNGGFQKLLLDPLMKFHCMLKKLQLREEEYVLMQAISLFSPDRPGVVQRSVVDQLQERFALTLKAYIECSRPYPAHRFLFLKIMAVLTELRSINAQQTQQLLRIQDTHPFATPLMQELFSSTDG

For the molecule `O=C(Nc1ccccc1)N(Cc1ccc(Cl)cc1)C1CCCC1`, the Potency entry in [1], in test [2], in test [3], in test [9], in test [10] and in test [11] was “inactive” each time. Moreover, the molecule was called inactive in test [4], in [5], in test [6] and in test [7]. Further, in [8], the Potency was 61.1 µM (active).
In the case of `CC(C)CP(=S)(S)CC(C)C`, the figures for the Potency in test [12] and in [13] were 0.486 µM (active) and 48.6 µM (active), respectively. Moreover, the Potency result in test [3], in test [8], in test [9] and in test [11] was “inactive” each time. The call in test [4], in test [5], in test [6] and in test [7] was inactive.
Turning to `COc1cccc(C(=O)NN(C(=O)c2cc(C)cc(C)c2)C(C)(C)C)c1C`, the Potency entry in test [12], in test [2], in [14], in test [3], in test [8] and in [9] was “inactive” throughout. Further, the Potency result in test [10], in test [15] and in [11] was “inactive” each time. The molecule was called inactive in test [4], in [5], in [6] and in test [7]. Also, the Potency in test [13] was 61.1 µM (active).
Take `C#C[C@]1(O)C=C[C@H]2[C@@H]3CCC4=CC(=O)CC[C@@H]4[C@H]3CC[C@@]21CC`: the Potency result in test [12], in [3], in test [8], in test [9], in test [10] and in [16] was “inactive” in each case. Moreover, the Potency result in test [18], in test [19] and in test [11] was “inactive” throughout. Also, the molecule was called inactive in test [4], in test [5], in test [6] and in test [7]. Also, in test [15], the Potency is 29.8 µM (active). Further, the max activation in test [17] is -1.56%.
For `[O]=[Cd]`, the Potency result in test [1], in [2], in test [14], in test [3], in test [8] and in test [9] was “inactive” in each case. Also, the Potency entry in test [13], in [10], in test [16], in [15], in test [18] and in [19] was “inactive” in each case. In test [11], the Potency entry is “inactive”. Also, the call in test [4], in test [5], in test [6] and in [7] was inactive. The max activation in test [17] is 0.414%.
Take `Nc1cc(Cl)ccc1O`: the Potency result in [1], in test [2], in test [14], in test [3], in test [8] and in test [9] was “inactive” throughout. Also, the Potency result in test [10] and in test [11] was “inactive” in each case. For the same molecule, the outcome in [4], in [5], in test [6] and in [7] was inactive. The Potency in test [13] is 29.6 µM (active).
Consider `CN1CCC(N(Cc2ccccc2)c2ccccc2)CC1`, for which the Potency result in test [1], in test [2], in test [14], in test [3], in test [9] and in test [13] was “inactive” throughout. Besides, the Potency entry in [10], in test [16], in test [15] and in [11] was “inactive” throughout. Besides, the result in [4], in test [5], in test [6] and in test [7] was inactive.
On to `CCCCC(=O)Cl`, for which the Potency result in test [1], in test [2], in test [14], in [3], in [8] and in [9] was “inactive” in each case. The Potency entry in test [13], in [16], in test [15] and in [11] was “inactive” in each case. The call in test [4] and in test [5] was inactive.
